PubChem BioAssay (EPA / NIEHS)
Results filed as inconclusive are left out. Calls of active or inactive are those of the source. How the source made its calls, unless noted: active means hit-call score of the fitted dose curve at least 0.9, where 1 is the maximum; inconclusive means response in the unintended direction; inactive means score below 0.9.

What was measured:
[1] = TOX21_p53_BLA_p2_viability: Viability Assessment in the Tox21 HCT-116 p53 Agonism Beta-lactamase Assay, Phase 2 (AID 2283591);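 further: compound exposure lasted 16 h at 37 °C; actives lower the ATP signal meaning cytotoxicity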
Summary of the method: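 HCT-116 p53-bla cells (4000/well) rested 5 h at 37C, then received compounds in DMSO (217-fold dilution) for 16 h at 37C, 5% CO2. After the CCF4 read, CellTiter-Glo was added; ATP luminescence was read after 30 min at room temperature.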

[2] = molecular target: Cellular tumor antigen p53 (Homo sapiens) (UniProt P04637); experiment: TOX21_p53_BLA_p2_ratio: Tox21 HCT-116 p53 Agonism Beta-lactamase Assay, Ratio, Phase 2 (AID 2283592)
Cellular tumor antigen p53 (Homo sapiens), sequence (P04637 whole entry, looked up): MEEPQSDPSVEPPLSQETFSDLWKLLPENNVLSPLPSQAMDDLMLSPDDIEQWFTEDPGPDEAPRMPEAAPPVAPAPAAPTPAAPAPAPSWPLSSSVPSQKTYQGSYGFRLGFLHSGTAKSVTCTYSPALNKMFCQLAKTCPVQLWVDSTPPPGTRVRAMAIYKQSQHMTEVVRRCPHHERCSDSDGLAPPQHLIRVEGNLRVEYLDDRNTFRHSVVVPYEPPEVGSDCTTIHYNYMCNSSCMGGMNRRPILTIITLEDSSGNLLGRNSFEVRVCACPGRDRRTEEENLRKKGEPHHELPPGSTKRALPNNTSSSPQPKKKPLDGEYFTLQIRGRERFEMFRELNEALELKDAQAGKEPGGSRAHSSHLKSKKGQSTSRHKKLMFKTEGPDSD
Summary of the method: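 Human colon HCT116 cells with an inducible p53 beta-lactamase reporter are exposed to test chemicals for 16 h at 37C. Reporter induction is read as the 460/530 nm emission ratio after CCF4-AM loading, normalized to DMSO.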

[3] = TOX21_p53_BLA_p3_viability: Viability Assessment in the Tox21 HCT-116 p53 Agonism Beta-lactamase Assay, Phase 3 (AID 2283593)
Summary of the method: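 HCT-116 cells (4000/well) rested 5 h at 37C, then got DMSO compounds by pin tool (217-fold dilution) for 16 h at 37C, 5% CO2. After the bla read, CellTiter-Glo was added and luminescence read at 30 min, room temperature.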

[4] = molecular target: Cellular tumor antigen p53 (Homo sapiens) (UniProt P04637); experiment: TOX21_p53_BLA_p3_ratio: Tox21 HCT-116 p53 Agonism Beta-lactamase Assay, Ratio, Phase 3 (AID 2283596)
Summary of the method: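 HCT116 p53-bla cells (4000/well) given compound in DMSO (217-fold dilution) after 5 h, incubated 16 h at 37C. CCF4-AM substrate 2 h at room temperature; 460/530 nm emission ratio, gain fitted against DMSO.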

[5] = TOX21_p53_BLA_p4_viability: Viability Assessment in the Tox21 HCT-116 p53 Agonism Beta-lactamase Assay, Phase 4 (AID 2283597);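 further: hits lower the luminescence signal meaning cytotoxicity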
Summary of the method: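 Luminescent ATP readout (CellTiter-Glo, 30 min, room temperature) in the same wells as the p53 bla ratio. HCT116 cells were treated for 16 h at 37C with DMSO-dissolved compounds.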

[6] = molecular target: Cellular tumor antigen p53 (Homo sapiens) (UniProt P04637); experiment: TOX21_p53_BLA_p5_ratio: Tox21 HCT-116 p53 Agonism Beta-lactamase Assay, Ratio, Phase 5 (AID 2283599)
Summary of the method: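 HCT-116 cells carrying a p53-inducible beta-lactamase reporter were seeded at 4000 cells/well and dosed after 5 h with compound in DMSO (217-fold dilution). After 16 h at 37C, CCF4-AM substrate was added for 2 h, and the 460/530 nm emission ratio was scored as gain-of-signal versus DMSO.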

[7] = TOX21_p53_BLA_p5_viability: Viability Assessment in the Tox21 HCT-116 p53 Agonism Beta-lactamase Assay, Phase 5 (AID 2283600)
Summary of the method: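 Seeded cells (4000/well) settle 5 h before compound addition. Plates then incubate 16 h at 37C, receive FRET substrate for 2 h, and finally CellTiter-Glo, with luminescence measured after a 30 min room-temperature incubation.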

[8] = molecular target: Cellular tumor antigen p53 (Homo sapiens) (UniProt P04637); experiment: TOX21_p53_BLA_p4_ratio: Tox21 HCT-116 p53 Agonism Beta-lactamase Assay, Ratio, Phase 4 (AID 2283601)
Summary of the method: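 HCT116 cells carrying an inducible beta-lactamase reporter were plated at 4000 cells/well, rested 5 h, then exposed to compounds in DMSO (217-fold dilution) for 16 h at 37C. CCF4-AM substrate was loaded 2 h at room temperature; 460/530 nm emission ratio scored gain-of-signal versus DMSO.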

PGR (gene 5241) [9] = molecular target: PGR (gene 5241) (UniProt P06401); experiment: TOX21_PR_BLA_Followup_Agonist_ratio: Tox21 HEK293 Progesterone Receptor (PR) Agonism Beta-lactamase Follow-Up Assay, Ratio (AID 2283933)
PGR (gene 5241), sequence (P06401 whole entry, looked up): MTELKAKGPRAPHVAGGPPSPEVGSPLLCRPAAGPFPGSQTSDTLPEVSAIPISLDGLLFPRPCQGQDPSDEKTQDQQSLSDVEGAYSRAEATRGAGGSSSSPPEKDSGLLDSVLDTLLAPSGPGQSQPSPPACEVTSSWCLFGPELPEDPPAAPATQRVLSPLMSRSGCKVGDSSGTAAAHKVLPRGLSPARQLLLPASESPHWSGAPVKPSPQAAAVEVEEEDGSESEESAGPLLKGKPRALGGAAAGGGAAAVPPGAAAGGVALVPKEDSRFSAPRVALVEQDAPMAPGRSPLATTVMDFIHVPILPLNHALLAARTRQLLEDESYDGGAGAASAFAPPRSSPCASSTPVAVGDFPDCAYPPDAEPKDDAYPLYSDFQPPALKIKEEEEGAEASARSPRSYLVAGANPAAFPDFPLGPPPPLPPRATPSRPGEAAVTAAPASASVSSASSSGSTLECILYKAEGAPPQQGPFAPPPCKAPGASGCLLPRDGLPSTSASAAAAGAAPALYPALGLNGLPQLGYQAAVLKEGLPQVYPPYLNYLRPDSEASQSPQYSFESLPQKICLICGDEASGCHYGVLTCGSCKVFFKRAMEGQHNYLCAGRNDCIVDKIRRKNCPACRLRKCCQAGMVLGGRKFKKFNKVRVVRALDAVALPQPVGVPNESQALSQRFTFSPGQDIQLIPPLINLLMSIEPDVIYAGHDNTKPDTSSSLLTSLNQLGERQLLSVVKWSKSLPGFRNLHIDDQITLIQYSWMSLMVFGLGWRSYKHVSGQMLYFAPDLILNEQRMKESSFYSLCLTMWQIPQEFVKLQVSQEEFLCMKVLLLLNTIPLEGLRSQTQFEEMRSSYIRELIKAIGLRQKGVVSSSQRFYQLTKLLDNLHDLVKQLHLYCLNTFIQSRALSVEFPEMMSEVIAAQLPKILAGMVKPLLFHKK
Summary of the method: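 PR-UAS-bla HEK293T cells in medium with 2% charcoal-stripped FBS were dosed after 6 h plating and incubated 16 h at 37C. LiveBLAzer FRET substrate was added for 2 h at room temperature. Cleaved/uncleaved substrate ratio fitted against DMSO; CellTiter-Glo viability run in the same wells.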

PGR (gene 5241) [10] = molecular target: PGR (gene 5241) (UniProt P06401); experiment: TOX21_PR_BLA_Followup_Antagonist_ratio: Tox21 HEK293 Progesterone Receptor (PR) Antagonism Beta-lactamase Follow-Up Assay, Ratio (AID 2283934)
Summary of the method: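 PR-UAS-bla HEK293T cells, 3,000/well in 2% charcoal-stripped FBS, given compound plus 1nM R5020 agonist for 16 hr at 37C. Beta-lactamase FRET substrate 2 hours, ratio cleaved/uncleaved fluorescence; viability by CellTiter-Glo in same wells.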

[11] = TOX21_PR_BLA_Followup_Agonist_viability: Viability Assessment in the Tox21 HEK293 Progesterone Receptor (PR) Agonism Beta-lactamase Follow-Up Assay (AID 2283935);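 further: signal loss means lower viability so actives are cytotoxic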
Summary of the method: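 PR-UAS-bla HEK293T cells in 2% charcoal-stripped FBS medium, plated 6 hr before compound addition, exposed 16 hr at 37C. Viability read by CellTiter-Glo ATP luminescence after 30 min at room temperature, in the same wells as the beta-lactamase readout.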

[12] = TOX21_PR_BLA_Followup_Antagonist_viability: Viability Assessment in the Tox21 HEK293 Progesterone Receptor (PR) Antagonism Beta-lactamase Follow-Up Assay (AID 2283936);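 further: hits lower the luminescence signal meaning cytotoxicity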
Summary of the method: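 PR-UAS-bla HEK293T cells (3,000/well, 2% charcoal-stripped FBS) given compound plus R5020 agonist, 16 h at 37C. CellTiter-Glo added after bla read, 30 min at room temperature; luminescence loss indicates cytotoxicity.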

[13] = TOX21_PR_LUC_Followup_Antagonist_viability: Viability Assessment in the Tox21 HEK293 Progesterone Receptor (PR) Antagonism Luciferase Follow-Up Assay (AID 2283940)
Summary of the method: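 HEK293-PR-A-luc cells kept in charcoal-stripped FBS medium were plated 5 h before compound addition, then exposed 16 h at 37C; viability read as cellular ATP by luciferase luminescence, loss of signal indicating cytotoxicity.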

[14] = TOX21_PR_LUC_Followup_Agonist_viability: Viability Assessment in the Tox21 HEK293 Progesterone Receptor (PR) Agonism Luciferase Follow-Up Assay (AID 2283941);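 further: loss of signal means cytotoxicity so actives lower viability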
Summary of the method: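 HEK293-PR-A-luc cells, kept in 10% charcoal-stripped FBS medium, were treated with compounds for 16 h at 37C. Viability read as cellular ATP by luciferase-coupled luminescence; loss of signal indicates cytotoxicity.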

[15] = molecular target: Thyroid hormone receptor alpha (Rattus norvegicus) + Thyroid hormone receptor beta (Rattus norvegicus) (UniProt P18113+P63059); experiment: TOX21_TR_LUC_GH3_Agonist_Followup: Tox21 GH3 Thyroid Hormone Receptor Agonism Luciferase Follow-Up Assay (AID 2283939)
Thyroid hormone receptor alpha (Rattus norvegicus) + Thyroid hormone receptor beta (Rattus norvegicus), sequence (P63059 whole entry, looked up): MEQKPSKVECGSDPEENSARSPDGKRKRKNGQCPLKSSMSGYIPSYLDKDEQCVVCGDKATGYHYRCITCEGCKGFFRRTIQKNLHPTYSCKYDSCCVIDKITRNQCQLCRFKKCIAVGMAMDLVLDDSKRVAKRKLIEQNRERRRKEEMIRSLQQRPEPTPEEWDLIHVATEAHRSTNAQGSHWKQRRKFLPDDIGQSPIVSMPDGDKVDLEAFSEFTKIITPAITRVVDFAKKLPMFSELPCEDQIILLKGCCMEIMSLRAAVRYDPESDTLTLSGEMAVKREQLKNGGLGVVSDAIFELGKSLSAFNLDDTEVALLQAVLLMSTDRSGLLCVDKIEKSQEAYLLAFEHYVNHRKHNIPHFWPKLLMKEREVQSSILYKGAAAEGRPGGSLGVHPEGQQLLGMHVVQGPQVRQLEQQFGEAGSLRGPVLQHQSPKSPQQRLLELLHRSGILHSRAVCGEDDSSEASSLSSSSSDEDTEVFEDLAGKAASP
Thyroid hormone receptor alpha (Rattus norvegicus) + Thyroid hormone receptor beta (Rattus norvegicus), sequence (P18113 whole entry, looked up): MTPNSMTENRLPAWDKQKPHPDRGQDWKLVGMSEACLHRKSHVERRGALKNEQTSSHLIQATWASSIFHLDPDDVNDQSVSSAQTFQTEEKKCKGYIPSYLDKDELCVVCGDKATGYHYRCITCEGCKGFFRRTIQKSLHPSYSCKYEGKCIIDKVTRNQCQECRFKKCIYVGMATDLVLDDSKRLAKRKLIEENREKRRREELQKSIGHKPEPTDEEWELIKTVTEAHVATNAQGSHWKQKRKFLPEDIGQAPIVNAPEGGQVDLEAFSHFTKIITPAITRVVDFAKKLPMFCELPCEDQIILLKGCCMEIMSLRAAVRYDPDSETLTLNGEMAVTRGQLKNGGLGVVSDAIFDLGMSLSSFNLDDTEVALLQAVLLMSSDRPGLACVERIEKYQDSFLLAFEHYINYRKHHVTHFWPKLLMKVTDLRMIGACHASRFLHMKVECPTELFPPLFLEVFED
Summary of the method: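 Rat GH3 cells (1,500/well) in serum-free assay medium, treated with 15-point series, 92 uM to 5 nM final, for 24 h at 37C. Luciferase via ONE-Glo luminescence; gain of signal fitted against DMSO, T3 positive control.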

THRA (gene 7067) = THRA (gene 7067) (UniProt P10827); experiment: TOX21_TRA_COA_Agonist_Followup_ratio: Tox21 Thyroid Hormone Receptor alpha Agonism through Coactivator Recruitment Follow-Up Assay, Ratio (AID 2283948; active means hit-call score of the fitted dose curve at least 0.9, where 1 is the maximum; inactive means score below 0.9)
THRA (gene 7067), sequence (P10827 whole entry, looked up, the tested form may be a part): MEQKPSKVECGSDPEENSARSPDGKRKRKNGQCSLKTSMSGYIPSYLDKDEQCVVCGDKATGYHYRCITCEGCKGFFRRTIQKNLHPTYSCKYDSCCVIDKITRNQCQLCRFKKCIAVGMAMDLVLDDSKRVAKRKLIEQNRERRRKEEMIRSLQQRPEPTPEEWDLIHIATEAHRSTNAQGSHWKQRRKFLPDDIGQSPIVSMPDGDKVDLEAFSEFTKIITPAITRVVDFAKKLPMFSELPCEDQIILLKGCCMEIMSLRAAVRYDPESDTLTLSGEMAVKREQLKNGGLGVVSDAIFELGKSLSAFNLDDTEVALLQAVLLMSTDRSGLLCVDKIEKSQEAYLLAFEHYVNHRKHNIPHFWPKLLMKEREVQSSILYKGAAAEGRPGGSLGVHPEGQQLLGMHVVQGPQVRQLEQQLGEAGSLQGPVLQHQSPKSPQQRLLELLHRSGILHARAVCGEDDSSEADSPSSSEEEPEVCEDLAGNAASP
Summary of the method: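 Agonist-mode biochemical TR-FRET with TRα LBD and SRC-2 coactivator peptide; activity expressed as percent of T3 response over DMSO baseline.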

THRB (gene 7068) [16] = molecular target: THRB (gene 7068) (UniProt P10828); experiment: TOX21_TRB_BLA_Agonist_Followup_ratio: Tox21 Thyroid Hormone Receptor beta Agonism Beta-lactamase (BLA) Follow-Up Assay, Ratio (AID 2283954)
THRB (gene 7068), sequence (P10828 whole entry, looked up, the tested form may be a part): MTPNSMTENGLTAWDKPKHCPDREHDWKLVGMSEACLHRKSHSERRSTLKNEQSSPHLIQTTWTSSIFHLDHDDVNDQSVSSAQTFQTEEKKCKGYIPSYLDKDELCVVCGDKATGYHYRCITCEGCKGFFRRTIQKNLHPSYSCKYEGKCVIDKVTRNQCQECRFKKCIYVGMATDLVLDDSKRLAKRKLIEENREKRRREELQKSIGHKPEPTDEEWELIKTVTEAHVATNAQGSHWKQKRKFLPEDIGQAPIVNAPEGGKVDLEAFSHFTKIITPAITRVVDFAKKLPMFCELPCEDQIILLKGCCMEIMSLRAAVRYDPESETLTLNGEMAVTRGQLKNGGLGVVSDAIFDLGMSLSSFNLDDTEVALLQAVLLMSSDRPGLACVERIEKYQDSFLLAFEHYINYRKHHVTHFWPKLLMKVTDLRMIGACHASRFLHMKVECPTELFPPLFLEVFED
Summary of the method: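 Human TRβ LBD–GAL4 DBD fusion in GeneBLAzer UAS-bla HEK293T cells; 11 concentrations in triplicate, 18 h at 37°C/5% CO2, T3 as agonist control. CCF4-AM substrate 2 h at room temperature; 460:530 nm ratio fitted for gain of signal versus DMSO.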

THRB (gene 7068) [17] = molecular target: THRB (gene 7068) (UniProt P10828); experiment: TOX21_TRB_COA_Agonist_Followup_ratio: Tox21 Thyroid Hormone Receptor beta Agonism through Coactivator Recruitment Follow-Up Assay, Ratio (AID 2283963; active means hit-call score of the fitted dose curve at least 0.9, where 1 is the maximum; inactive means score below 0.9)
Summary of the method: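 First, the GST-fused TRβ ligand-binding domain (5.0 nM) was incubated with test compound in 0.10% BSA. Next, fluorescein-tagged SRC-2 peptide (200 nM) and terbium anti-GST antibody (2 nM) were added. Finally, TR-FRET emission ratios were normalized against DMSO and T3 controls.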

[18] = molecular target: Retinoic acid receptor RXR-alpha (Homo sapiens) (UniProt P19793); experiment: TOX21_TR_RXR_BLA_Agonist_Followup_ratio: Tox21 Thyroid Hormone Receptor beta Retinoid X Receptor alpha (RXRa) Agonism Beta-lactamase (BLA) Follow-Up Assay, Ratio (AID 2283968)
Retinoic acid receptor RXR-alpha (Homo sapiens), sequence (P19793 whole entry, looked up): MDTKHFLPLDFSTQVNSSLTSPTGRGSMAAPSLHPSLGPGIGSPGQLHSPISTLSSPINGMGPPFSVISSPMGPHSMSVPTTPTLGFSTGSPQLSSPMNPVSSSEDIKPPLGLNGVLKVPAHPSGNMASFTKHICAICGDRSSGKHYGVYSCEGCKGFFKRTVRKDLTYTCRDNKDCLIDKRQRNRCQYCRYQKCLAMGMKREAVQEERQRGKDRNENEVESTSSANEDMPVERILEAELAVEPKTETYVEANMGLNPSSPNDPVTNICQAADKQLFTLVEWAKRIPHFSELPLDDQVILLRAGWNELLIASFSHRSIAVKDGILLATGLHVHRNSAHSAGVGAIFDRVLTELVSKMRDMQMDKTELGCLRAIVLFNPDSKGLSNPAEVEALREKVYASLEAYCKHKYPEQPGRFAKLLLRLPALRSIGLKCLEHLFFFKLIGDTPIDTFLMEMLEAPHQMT
Summary of the method: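 RXRa-UAS-bla HEK293T cells, 5 h attachment at 37C/5% CO2, then 11 concentrations in triplicate for 16 h; 9-cis retinoic acid positive control. FRET-B/GCCF4-AM substrate 2 h at room temperature; 460:530 nm ratio, fitted for gain versus DMSO.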

[19] = TOX21_TR_RXR_BLA_Agonist_Followup_viability: Viability Assessment in the Tox21 Thyroid Hormone Receptor beta Retinoid X Receptor alpha (RXRa) Agonism Beta-lactamase (BLA) Follow-Up Assay (AID 2283970)
Summary of the method: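 RXRa-UAS-bla HEK293T cells, 2,500/well in phenol red-free DMEM with 2% charcoal-stripped FBS, dosed for 16 h at 37C. Viability measured by CellTiter-Glo ATP luminescence; fitted bidirectionally against DMSO baseline, loss of signal indicating cytotoxicity.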

PGR (gene 5241) [20] = molecular target: PGR (gene 5241) (UniProt P06401); experiment: TOX21_PR_LUC_Followup_Antagonist: Tox21 HEK293 Progesterone Receptor (PR) Antagonism Luciferase Follow-Up Assay (AID 2283938);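 further: curve fitted upward as signal gain over DMSO baseline despite antagonist label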
Summary of the method: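 Luciferase reporter in HEK293-PR-A-luc cells: 16 h compound treatment at 37C, ONE-Glo luminescence detection, DMSO as negative control and baseline.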

Measured: AC50

O=C1c2ccccc2C(=O)C1c1ccc2ccccc2n1
inactive: [1] | [2] | [3] | [4] | [5] | [6] | [7] | [8]

C[C@@H]1CCC2[C@@H](C)[C@@H](O)O[C@@H]3O[C@@]4(C)CC[C@@H]1[C@@]23OO4 (some centres undefined)
inactive: [1] | [2] | [3] | [4] | [5] | [6] | [7] | [8]

CCC(=C(CC)c1ccc(O)cc1)c1ccc(O)cc1
inactive: [3] | [5] | [7] | PGR (gene 5241) [9] | [11] | [12] | [13] | [14]
active: [1] 38.3 µM | [2] 7.14 µM | [4] 7.64 µM | [6] 17.7 µM | [8] 7.47 µM | PGR (gene 5241) [10] 23.7 µM

Cc1cc(-n2c(=O)[nH]c(=O)n(C)c2=O)ccc1Oc1ccc(S(=O)(=O)C(F)(F)F)cc1
not listed: PGR (gene 5241) [9] | PGR (gene 5241) [10] | [11] | [12] | [13] | [14] | PGR (gene 5241) [20]
inactive: all other assays above

O=C(O)c1ccc(Cl)c(Cl)c1
inactive: [1] | [2] | [3] | [4] | [5] | [6] | [7] | [8]

COc1cc(C)c(/C=C/C(C)=C/C=C/C(C)=C/C(=O)O)c(C)c1C
inactive: [1] | [3] | [4] | [5] | [7] | [8] | THRA (gene 7067) | THRB (gene 7068) [17] | [19]
active: [2] 33.4 µM | [6] 36 µM | [15] 0.767 µM | [18] 0.593 µM

C#C[C@]1(O)CC[C@H]2[C@@H]3CCc4cc(OC5CCCC5)ccc4[C@H]3CC[C@@]21C
active: [7] 37.8 µM | PGR (gene 5241) [10] 13.6 µM | PGR (gene 5241) [20] 16.2 µM
not listed: PGR (gene 5241) [9] | [15] | THRA (gene 7067) | THRB (gene 7068) [16] | THRB (gene 7068) [17] | [18] | [19]
inactive: all other assays above

CCCCCCCCCCCCCCCCOCCOCCOCCOCCOCCOCCOCCOCCOCCOCCOCCOCCOCCOCCOCCOCCOCCOCCOCCOCCO
active: [1] 30.1 µM | [2] 29.5 µM | [3] 6.03 µM | [4] 11.7 µM | [5] 34.5 µM | [6] 41.4 µM | [7] 33.3 µM | [8] 43.5 µM

O=C(CCS)OCC(COC(=O)CCS)(COC(=O)CCS)COC(=O)CCS
active: [4] 15.7 µM
inactive: [1] | [2] | [3] | [5] | [6] | [7] | [8]

CN(Cc1cc(Br)cc(Br)c1N)C1CCCCC1
active: [3] 39.5 µM
inactive: [1] | [2] | [4] | [5] | [6] | [7] | [8]

CNc1ccc(O)cc1
active: [3] 82 µM | [7] 78 µM
inactive: [1] | [2] | [4] | [5] | [6] | [8]

COc1c(Br)cc(Br)c(C)c1Br
inactive: [1] | [2] | [3] | [4] | [5] | [6] | [7] | [8]
